Experimental data from PubChem BioAssay (NCATS).
Inconclusive results are not listed. For part of these data: Measured potencies and affinities stand elsewhere. Active and inactive are the calls of the source.

How the values were obtained:
[1] = Ebola virus entry assay, reporter ratio channel; AC50: Channel type: primary unless noted; outcome: Channel type: primary unless noted
[2] = Ebola virus entry assay, blue channel (ratio component)
[3] = Ebola virus entry reporter assay, green channel fluorescence
[4] = Ebola virus entry cell assay, ratio channel
[5] = qHTS assay for measurement of the activity of small molecule inhibitors on Zika virus induced Caspase-3 activity in human iPSC derived neural progenitor cells (hNPCs) (AID 1224857; active = well fitted curve in the direction sought with a large enough effect; an effect the other way counts as inactive or inconclusive; also: nearly all actives have a fitted effect of over 65% in size)
In short: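 hNPCs seeded 350 cells/well, cultured 16–20 h; compounds added 1 h before ZIKV (2 FFU/cell), 37 C 6 h. Caspase-Glo 3/7 luminescence after 30 min RT; % inhibition from induction scaled to uninfected (0%) and infected (100%) wells.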

[6] = qHTS assay for measurement of the activity of small molecule inhibitors on Zika virus induced Caspase-3 activity in human astrocytoma cells (AID 1224859; active = well fitted curve in the direction sought with a large enough effect; an effect the other way counts as inactive or inconclusive)
In short: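 Luminescence read-out (Caspase-Glo 3/7, 30 min RT) of caspase activity in SNB-19 cells infected 6 h with ZIKV, 2 FFU/cell, after 1 h compound pretreatment; % inhibition from induction normalised to uninfected (0%) and infected (100%) wells.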

[7] = qHTS assay to identify small molecule inhibitors of chordoma cells - UCH-1 (AID 1259355; active = well fitted curve in the direction sought with a large enough effect; an effect the other way counts as inactive or inconclusive; also: nearly all actives have a fitted effect of over 55% in size; also: potency is read from the fitted curve at half-maximal effect)
In short: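 Cells (800/well) were seeded and left overnight at 37 C, 5% CO2, then treated with drugs at 15 concentrations plus a combination mix of auranofin, camptothecin, doxorubicin, rubitecan and topotecan. Viability after 48hr was read by CellTiter-Glo luminescence.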

[8] = High-throughput drug toxicity screening in the BPDCN cell line Gen2.2 (AID 1224824); conditions: Gen2.2 BPDCN cells; at 45.8 µM (top of the series);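 also: cells exposed to compounds for 48 h before reading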
In short: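 Gen2.2 cells (500/well) in phenol red-free RPMI with 10% FBS were exposed to compounds for 48 h at 37 °C, 5% CO2. Viability was read by CellTiter-Glo luminescence and normalized to DMSO (100%) and 9.2 uM bortezomib (0%).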

[9] = High-throughput drug toxicity screening in the BPDCN cell line Cal-1 (AID 1224825); conditions: Cal-1 BPDCN cell viability, qHTS; at 45.8 µM (top of the series)
In short: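 Cal-1 cells, 500 per well in phenol-red-free RPMI with 10% FBS, exposed to compounds for 48 hours at 37C, 5% CO2. Viability read by CellTiter-Glo luminescence; percent activity normalized to DMSO (100%) and 9.2 uM bortezomib final (0%).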

[10] = qHTS Screen of the MIPE 4.0 Collection Against Ewings Sarcoma (RDES) (AID 1259252; active = well fitted curve in the direction sought with a large enough effect; an effect the other way counts as inactive or inconclusive; also: nearly all actives have a fitted effect of over 35% in size; also: potency is read from the fitted curve at half-maximal effect)
In short: (§1)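 Log-phase cells in RPMI with 5% FBS attached for 4 h, then received compounds as a titration for 48 h at 37C, 5% CO2. Viability was read by CellTiter-Glo luminescence and normalized to DMSO and no-cell wells.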

[11] = qHTS Screen of the MIPE 4.0 Collection Against Ewings Sarcoma (TC32) (AID 1259256; active = well fitted curve in the direction sought with a large enough effect; an effect the other way counts as inactive or inconclusive; also: nearly all actives have a fitted effect of over 45% in size)
In short: as §1

[12] = qHTS assay to identify small molecule inhibitors of chordoma cells - UCH-2 (AID 1259356; active = well fitted curve in the direction sought with a large enough effect; an effect the other way counts as inactive or inconclusive)
[13] = Immunotoxin (HA22) sensitization/mitigation study. Vehicle arm (PBS) (AID 1159510); also: potency is read from the fitted curve at half-maximal effect
[14] = Immunotoxin (SS1P) sensitization/mitigation study. Vehicle arm (DMEM) (AID 1159513); also: potency is read from the fitted curve at half-maximal effect
[15] = qHTS Screen of the MIPE 4.0 Collection Against Ewings Sarcoma (EW8) (AID 1259255; active = well fitted curve in the direction sought with a large enough effect; an effect the other way counts as inactive or inconclusive; also: nearly all actives have a fitted effect of over 35% in size)
In short: as §1

[16] = Identifying Small Molecule Inhibitors of Pancreatic Cancer Stem Cells (A2780, Spheroid) (AID 1259357; active = well fitted curve in the direction sought with a large enough effect; an effect the other way counts as inactive or inconclusive;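 also: compound exposure lasted 48 h before the ATP luminescence read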); conditions: Potency: A2780 spheroid viability
In short: (§2)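 Cytotoxicity read by CellTiter-Glo luminescence after 48 h compound exposure at 37C; percent activity scaled between DMSO-treated cells and cell-free wells. Spheroid formats used cells pre-formed 14 days in stem cell media on hydrogel.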

[17] = Identifying Small Molecule Inhibitors of Pancreatic Cancer Stem Cells (SN12C, Adherent) (AID 1259358; active = well fitted curve in the direction sought with a large enough effect; an effect the other way counts as inactive or inconclusive;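 also: cell survival measured after 48 h of compound exposure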)
In short: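 Spheroids grown 14 days in stem cell media on hydrogel-coated nonadherent plates; 2D lines seeded directly. Compounds added after 4 h attachment, 48 h at 37C, 5% CO2; CellTiter-Glo luminescence normalized to DMSO (no inhibition) and no-cell wells (full inhibition).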

[18] = Identifying Small Molecule Inhibitors of Pancreatic Cancer Stem Cells (SN12C, Spheroid) (AID 1259360; active = well fitted curve in the direction sought with a large enough effect; an effect the other way counts as inactive or inconclusive); conditions: Potency: SN12C spheroid viability
In short: as §2

C[C@@H](O)[C@H]1C(=O)N2C(C(=O)O)=C(S[C@@H]3CN[C@H](CNS(N)(=O)=O)C3)[C@H](C)[C@H]12
inactive: outcome [2] | outcome [3] | outcome [4]
active: AC50 [1] 25.1 µM

CC(=O)O[C@]1(C(C)=O)CC[C@H]2[C@@H]3C=C(Cl)C4=CC(=O)[C@@H]5C[C@@H]5[C@]4(C)[C@H]3CC[C@@]21C
active: AC50 [1] 3.55 µM
inactive: outcome [2] | outcome [4]

c1ccc2c(c1)OCC(C1=NCCN1)O2 (stereo not given)
inactive: outcome [2] | Potency [5] | outcome [6]
active: AC50 [1] 35.5 µM | Potency [7] 31.6 µM

COc1cc2c(c(OC)c1OC)-c1ccc(OC)c(=O)cc1[C@@H](NC(C)=O)CC2
active: AC50 [4] 0.316 µM
inactive: outcome [1] inactive [Channel type: confirmation] | outcome [2]

COc1ccc2c(c1OC)CN1CCc3cc4c(cc3C1C2)OCO4 (stereo not given)
active: Potency [10] 14.8 µM
62.2%: viability (% of control) [9]
173%: cell viability, % of control (lower = more cytotoxic) [8]
inactive: outcome [1] | outcome [2] | Potency [5] | outcome [6] | Potency [11] | Potency [7] | Potency [12]

COc1c(C)c2c(c(O)c1C/C=C(\C)CCC(=O)OCCN1CCOCC1)C(=O)OC2
inactive: outcome [1] | outcome [2]
active: AC50 [4] 3.98 µM

Cc1ccc(S(=O)(=O)NC(=O)NN2CCCCCC2)cc1
inactive: outcome [1] | outcome [2] | outcome [4]

C[C@]12CC[C@H]3[C@@H](CCC4=CC(=O)CC[C@@H]43)[C@@H]1CC[C@@H]2OC(=O)CCc1ccccc1
inactive: outcome [1] | outcome [2] | outcome [3] | outcome [4] | outcome [6]

CCC(C)n1ncn(-c2ccc(N3CCN(c4ccc(OC[C@H]5CO[C@](Cn6cncn6)(c6ccc(Cl)cc6Cl)O5)cc4)CC3)cc2)c1=O (stereo not given in full)
active: AC50 [4] 2 µM | Potency [13] 0.743 µM | Potency [14] 16.6 µM
inactive: outcome [1] | outcome [2]

CC[C@]1(O)C[C@H]2CN(CCc3c([nH]c4ccccc34)[C@@](C(=O)OC)(c3cc4c(cc3OC)N(C=O)[C@H]3[C@@](O)(C(=O)OC)[C@H](OC(C)=O)[C@]5(CC)C=CCN6CC[C@]43[C@@H]65)C2)C1
inactive: outcome [1] inactive [Channel type: confirmation] | outcome [2]
active: AC50 [4] 0.112 µM

CCCc1nc2c(C)cc(-c3nc4ccccc4n3C)cc2n1Cc1ccc(-c2ccccc2C(=O)O)cc1
active: Potency [13] 26.4 µM
inactive: outcome [1] | outcome [2] | Potency [14]

NCCCC(O)(P(=O)(O)O)P(=O)(O)O
inactive: outcome [1] inactive [Channel type: confirmation] | outcome [2]
active: AC50 [4] 3.98 µM

CNCC(O)c1ccc(O)cc1 (stereo not given)
114%: viability (% of control) [9]
inactive: outcome [1] | outcome [2] | outcome [6] | Potency [10] | Potency [15] | Potency [11] | Potency [7] | Potency [12]
145%: cell viability, % of control (lower = more cytotoxic) [8]

Cc1cccc(C)c1OCC(C)N (stereo not given)
inactive: outcome [1] | outcome [2] | outcome [4]

CC[C@H](C)C(=O)O[C@H]1C[C@@H](C)C=C2C=C[C@H](C)[C@H](CC[C@@H]3C[C@@H](O)CC(=O)O3)[C@H]21
inactive: outcome [1] | outcome [2] | outcome [4]

CCCC(CCC)C(=O)O
inactive: outcome [1] | outcome [2] | outcome [3] | outcome [4]

COC(=O)Nc1nc2ccc(C(=O)c3ccccc3)cc2[nH]1
inactive: outcome [2]
active: AC50 [1] 1.26 µM | AC50 [4] 5.62 µM

C[C@]12CCC(=O)C(O)=C1CC[C@@H]1[C@@H]2CC[C@]2(C)C(=O)CC[C@@H]12
inactive: outcome [1] | outcome [2] | Potency [13] | Potency [14] | Potency [5] | outcome [6] | Potency [16] | Potency [17] | Potency [18]

CCOC(=O)C1=C(C)NC(C)=C(C(=O)OC)C1c1cccc(Cl)c1Cl (stereo not given)
inactive: outcome [1] | outcome [2] | outcome [4]

CC(C)(C)NCC(O)c1cc(Cl)c(N)c(Cl)c1 (stereo not given)
inactive: outcome [1] | outcome [2] | outcome [6] | Potency [7] | Potency [12]

Clc1cccc(N2CCNCC2)c1
inactive: outcome [1] | outcome [2] | outcome [6] | Potency [7] | Potency [12]

Cc1cccc(C)c1NC1=NCCCS1
inactive: outcome [1] | outcome [2] | outcome [6] | Potency [7] | Potency [12]

C=CCN1CC[C@]23c4c5ccc(O)c4O[C@H]2C(=O)CC[C@@]3(O)[C@H]1C5
inactive: outcome [1] | outcome [2] | Potency [5] | outcome [6] | Potency [7] | Potency [12]

O=C1NCN(c2ccccc2)C12CCN(CC1COc3ccccc3O1)CC2 (stereo not given)
inactive: outcome [1] | outcome [2] | outcome [6] | Potency [7] | Potency [12]

CCN(CC)CCOC(=O)C(O)(c1ccccc1)c1ccccc1
inactive: outcome [1] | outcome [2] | Potency [5] | outcome [6] | Potency [7] | Potency [12]

Nc1ccncc1
inactive: outcome [1] | outcome [2] | outcome [6] | Potency [7] | Potency [12]

CC(C)NCC(O)c1ccccc1Cl (stereo not given)
inactive: outcome [1] | outcome [2] | outcome [6] | Potency [7] | Potency [12]

O=C(NC(O)C(Cl)(Cl)Cl)NC(O)C(Cl)(Cl)Cl (stereo not given)
inactive: outcome [1] | outcome [2] | outcome [6] | Potency [7] | Potency [12]

CC(=O)Nc1cc([As](=O)(O)O)ccc1O
inactive: outcome [1] | outcome [2] | outcome [6] | Potency [7] | Potency [12]

CCN(CC)CCOC(=O)C1(C2CCCCC2)CCCCC1
inactive: outcome [3]
active: AC50 [1] 10 µM | AC50 [4] 15.8 µM

CC(C)=CC1C(C(=O)OCc2cccc(Oc3ccccc3)c2)C1(C)C (stereo not given)
inactive: outcome [1] | outcome [2] | outcome [6] | Potency [7] | Potency [12]

CCCN1CCC[C@@H]2Cc3[nH]ncc3C[C@H]21
inactive: outcome [1] | outcome [2] | outcome [6] | Potency [12]
